The values below come from PubChem BioAssay (NCI).

Assay [1] in a line: NCI Yeast Anticancer Drug Screen. Data for the rad50 strain (AID 155).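 Further: 0% = growth of vehicle-only cultures of the same strain.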 As to conditions: S. cerevisiae rad50 strain growth inhibition, active compounds read high. An outline of the steps: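 DNA repair mutant yeast, compound exposure, growth read-out; inhibition is taken relative to vehicle.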
Assay [2] in a line: NCI Yeast Anticancer Drug Screen. Data for the mec2-1 strain (AID 157). Particulars: S. cerevisiae mec2-1 strain, active compounds read high. In outline:
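Mutant yeast (mec2-1) grown with compound; growth inhibition relative to vehicle control reported.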

Assay [3] can be described thus: NCI Yeast Anticancer Drug Screen. Data for the sgs1 mgt1 strain (AID 161).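 Further: 0% = growth of cultures given vehicle only.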 As to conditions: S. cerevisiae sgs1 mgt1 strain, active compounds read high. An outline of the steps:
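Growth of a repair-deficient yeast mutant was monitored after compound treatment and expressed as inhibition relative to vehicle-treated cultures.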

A short description of assay [4]: NCI Yeast Anticancer Drug Screen. Data for the cln2 rad14 strain (AID 165).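 Further: 0% = growth equal to vehicle treated cultures.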 As to conditions: S. cerevisiae cln2 rad14 strain, active compounds read high. An outline of the steps:
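Readout is yeast growth inhibition versus vehicle-treated controls, using a strain with cln2 and rad14 alterations exposed to compound.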

Assay [5] is described as follows: NCI Yeast Anticancer Drug Screen. Data for the bub3 strain (AID 167). Particulars: S. cerevisiae bub3 mutant strain, active compounds read high. In outline: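 In this screen, a yeast mutant lacking normal mitotic checkpoint function is challenged with compound. Relative growth versus vehicle gives the inhibition value.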
Assay [6] in a line: NCI Yeast Anticancer Drug Screen. Data for the mlh1 rad18 strain (AID 175). As to conditions: S. cerevisiae mlh1 rad18 strain growth inhibition, active compounds read high. In outline: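 Genetically defined yeast (DNA repair-deficient) exposed to compounds; growth inhibition determined relative to vehicle.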
Where [7] appears, read: at 5.0 µM (retest, dose inferred, filed as 0.5).
Where [8] appears, read: at 50.0 µM (retest, dose inferred, filed as 5.0).

Compounds without any hit were thinned out: in the full panel of roughly 79,000, 15% have a hit. Values without a mark were called inactive. Activity calls are given as the source filed them. No stated cut-off is given here; in the data, active means growth inhibition above about 70%; inactive means the rest.

Take `O=C1c2ccccc2C(=O)N1c1ccccc1`: the growth inhibition in assay [1] (setting [7]) is -2%; in assay [1] (setting [8]) it was -20%; in assay [1] (at 50.0 µM), 31.4%; in assay [2] (setting [7]), -3%; in assay [2] (setting [8]), -1%; in assay [2] (at 50.0 µM) it was -5.9%. The growth inhibition in assay [3] (setting [7]) is 1%; in assay [3] (setting [8]), 5%; in assay [3] (at 50.0 µM) it was 20%; in assay [4] (setting [7]), 3%; in assay [4] (setting [8]) it was 7%; in assay [4] (at 50.0 µM) it was 42.2%. Besides, the growth inhibition was 36% in assay [5] (setting [7]); 15% in assay [5] (setting [8]); 2.3% in assay [5] (at 50.0 µM); -1% in assay [6] (setting [7]); 2% in assay [6] (setting [8]); 16.4% in assay [6] (at 50.0 µM).
As for `Cc1ccc2nc(C[n+]3ccc4ccccc4c3)ccc2c1`, the growth inhibition in assay [1] (setting [7]) was -1%; in assay [1] (setting [8]) it was 28%; in assay [1] (at 50.0 µM), 53.5%; in assay [2] (setting [7]), -1%; in assay [2] (setting [8]), 17%; in assay [2] (at 50.0 µM), 50.2%. The growth inhibition in assay [3] (setting [7]) is -2%; in assay [3] (setting [8]), 47%; in assay [3] (at 50.0 µM), 44.4%; in assay [4] (setting [7]) it was -5%; in assay [4] (setting [8]), 5%; in assay [4] (at 50.0 µM), -1.8%. In addition, the growth inhibition in assay [5] (setting [7]) was -1%; in assay [5] (setting [8]), 38%; in assay [5] (at 50.0 µM) it was 43%; in assay [6] (setting [7]), 0%; in assay [6] (setting [8]) it was 16%; in assay [6] (at 50.0 µM), 55.9%.
For `FC(F)(F)C(C1=NC(C(F)(F)F)(C(F)(F)F)N=C(N2CCOCC2)O1)C(F)(F)F`, the growth inhibition was 24% in assay [1] (setting [7]); 33% in assay [1] (setting [8]); 24.8% in assay [1] (at 50.0 µM); 16% in assay [2] (setting [7]); 28% in assay [2] (setting [8]); 71.8% (active) in assay [2] (at 50.0 µM). The growth inhibition in assay [3] (setting [7]) was 20%; in assay [3] (setting [8]), 48%; in assay [3] (at 50.0 µM), 30.4%; in assay [4] (setting [7]), 26%; in assay [4] (setting [8]), 45%; in assay [4] (at 50.0 µM), 60.4%. Besides, the growth inhibition in assay [5] (setting [7]) was 36%; in assay [5] (setting [8]) it was 80% (active); in assay [5] (at 50.0 µM), 13.6%; in assay [6] (setting [7]), 51%; in assay [6] (setting [8]), 66%; in assay [6] (at 50.0 µM), 39.6%.
Regarding `CN(C)c1ccc(C(c2cc3c(cc2O)OCO3)N2CCCCC2)cc1` (stereo not given), the growth inhibition is 3% in assay [1] (setting [7]); 86% (active) in assay [1] (setting [8]); 99.3% (active) in assay [1] (at 50.0 µM); -4% in assay [2] (setting [7]); 98% (active) in assay [2] (setting [8]); 99.5% (active) in assay [2] (at 50.0 µM). Further, the growth inhibition was 8% in assay [3] (setting [7]); 88% (active) in assay [3] (setting [8]); 99.5% (active) in assay [3] (at 50.0 µM); -1% in assay [4] (setting [7]); 70% (active) in assay [4] (setting [8]); 98.3% (active) in assay [4] (at 50.0 µM). For the same compound, the growth inhibition in assay [5] (setting [7]) is -5%; in assay [5] (setting [8]) it was 97% (active); in assay [5] (at 50.0 µM), 99.3% (active); in assay [6] (setting [7]), -8%; in assay [6] (setting [8]) it was 97% (active); in assay [6] (at 50.0 µM) it was 99.3% (active).
For the compound `CN(C)c1nc(=Nc2ccc(N=c3nc(N(C)C)ss3)cc2)ss1`, the growth inhibition is 0% in assay [1] (setting [7]); 97% (active) in assay [1] (setting [8]); 91.8% (active) in assay [1] (at 50.0 µM); 4% in assay [2] (setting [7]); 96% (active) in assay [2] (setting [8]); 92.8% (active) in assay [2] (at 50.0 µM). In addition, the growth inhibition is 28% in assay [3] (setting [7]); 98% (active) in assay [3] (setting [8]); 88.2% (active) in assay [3] (at 50.0 µM); -4% in assay [4] (setting [7]); 93% (active) in assay [4] (setting [8]); 69% in assay [4] (at 50.0 µM). The growth inhibition in assay [5] (setting [7]) is 4%; in assay [5] (setting [8]), 98% (active); in assay [5] (at 50.0 µM), 93.4% (active); in assay [6] (setting [7]), 11%; in assay [6] (setting [8]), 98% (active); in assay [6] (at 50.0 µM), 96.9% (active).
For `CCCCCCN(CCCCCC)CC(O)c1cc(-c2ccccc2)nc2c(O)cccc12` (stereo not given), the growth inhibition in assay [1] (setting [7]) is 4%; in assay [1] (setting [8]) it was 56%; in assay [1] (at 50.0 µM) it was 23.7%; in assay [2] (setting [7]) it was 7%; in assay [2] (setting [8]), 73% (active); in assay [2] (at 50.0 µM), 22.6%. Besides, the growth inhibition in assay [3] (setting [7]) was -118%; in assay [3] (setting [8]) it was 95% (active); in assay [3] (at 50.0 µM) it was 93.8% (active); in assay [4] (setting [7]), 4%; in assay [4] (setting [8]) it was 42%; in assay [4] (at 50.0 µM), 8.2%. In addition, the growth inhibition in assay [5] (setting [7]) is 8%; in assay [5] (setting [8]) it was 92% (active); in assay [5] (at 50.0 µM), 40%; in assay [6] (setting [7]), 30%; in assay [6] (setting [8]), 87% (active); in assay [6] (at 50.0 µM) it was 33.5%.
As for `CSC(SC)=C(C#N)C(=O)Nc1ccc(C)cc1`, the growth inhibition is 25% in assay [1] (setting [7]); 47% in assay [1] (setting [8]); 40.5% in assay [1] (at 50.0 µM); 10% in assay [2] (setting [7]); 53% in assay [2] (setting [8]); 77.3% (active) in assay [2] (at 50.0 µM). Moreover, the growth inhibition was 37% in assay [3] (setting [7]); 55% in assay [3] (setting [8]); 73.4% (active) in assay [3] (at 50.0 µM); 36% in assay [4] (setting [7]); 37% in assay [4] (setting [8]); 29.3% in assay [4] (at 50.0 µM). Also, the growth inhibition in assay [5] (setting [7]) is 50%; in assay [5] (setting [8]), 53%; in assay [5] (at 50.0 µM), 89.7% (active); in assay [6] (setting [7]), 8%; in assay [6] (setting [8]) it was 8%; in assay [6] (at 50.0 µM), 83.8% (active).
For the compound `Cc1occc1C(=S)Nc1ccc(Cl)c(C(=O)OC(C)C2CC2)c1` (stereo not given), the growth inhibition in assay [1] (setting [7]) was 9%; in assay [1] (setting [8]) it was 59%; in assay [1] (at 50.0 µM), 58.1%; in assay [2] (setting [7]), 16%; in assay [2] (setting [8]) it was 48%; in assay [2] (at 50.0 µM), 39.9%. The growth inhibition in assay [3] (setting [7]) is -1%; in assay [3] (setting [8]) it was 46%; in assay [3] (at 50.0 µM), 78.8% (active); in assay [4] (setting [7]), -5%; in assay [4] (setting [8]), 51%; in assay [4] (at 50.0 µM), 81.5% (active). The growth inhibition in assay [5] (setting [7]) is 6%; in assay [5] (setting [8]) it was 56%; in assay [5] (at 50.0 µM) it was 77.1% (active); in assay [6] (setting [7]) it was 12%; in assay [6] (setting [8]), 76% (active); in assay [6] (at 50.0 µM), 63.5%.
Regarding `Cc1cc2nc(CC(=O)c3ccncc3)c(CC(=O)c3ccncc3)nc2cc1C`, the growth inhibition was 6% in assay [1] (setting [7]); 75% (active) in assay [1] (setting [8]); 78% (active) in assay [1] (at 50.0 µM); 9% in assay [2] (setting [7]); 60% in assay [2] (setting [8]); 53.9% in assay [2] (at 50.0 µM). The growth inhibition was 10% in assay [3] (setting [7]); 59% in assay [3] (setting [8]); 65.5% in assay [3] (at 50.0 µM); 25% in assay [4] (setting [7]); 84% (active) in assay [4] (setting [8]); 75.2% (active) in assay [4] (at 50.0 µM). In addition, the growth inhibition in assay [5] (setting [7]) was 31%; in assay [5] (setting [8]), 89% (active); in assay [5] (at 50.0 µM), 61.1%; in assay [6] (setting [7]), 12%; in assay [6] (setting [8]) it was 59%; in assay [6] (at 50.0 µM), 66.5%.
For `O=Nc1c(-c2cccc([N+](=O)[O-])c2)nc2cnccn12`, the growth inhibition in assay [1] (setting [7]) was 39%; in assay [1] (setting [8]) it was 99% (active); in assay [1] (at 50.0 µM) it was 97.7% (active); in assay [2] (setting [7]), 24%; in assay [2] (setting [8]), 99% (active); in assay [2] (at 50.0 µM) it was 98.5% (active). The growth inhibition is 54% in assay [3] (setting [7]); 99% (active) in assay [3] (setting [8]); 95.7% (active) in assay [3] (at 50.0 µM); 23% in assay [4] (setting [7]); 99% (active) in assay [4] (setting [8]); 99.3% (active) in assay [4] (at 50.0 µM). In addition, the growth inhibition was 4% in assay [5] (setting [7]); 99% (active) in assay [5] (setting [8]); 99.7% (active) in assay [5] (at 50.0 µM); 58% in assay [6] (setting [7]); 99% (active) in assay [6] (setting [8]); 97.5% (active) in assay [6] (at 50.0 µM).
